Each structure is given as a SMILES string. This is part of a sample that, as a whole, favours compounds with a hit. Of some 83,000 tested, about 20% had one in any assay.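 Activity criterion: percent growth below 10, measured after cells in 96-well plates were exposed to a single compound concentration for 48 hours.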 A number with no mark means an inactive call. Calls of active or inactive are those of the source.

Test systems include HCT-15 colon; HT29 colon; SNB-75 CNS; SNB-19 CNS; U251 CNS; PC-3 prostate; SK-MEL-5 melanoma; UACC-62 melanoma; LOX IMVI melanoma; SK-MEL-28 melanoma; EKVX NSCLC; SN12C renal; UO-31 renal; TK-10 renal; CAKI-1 renal; A498 renal; CCRF-CEM leukemia; MOLT-4 leukemia; ACHN renal.
Holding throughout (test): NCI-60 one-dose screen, 48 h (100 = growth as untreated, 0 = no growth, -100 = all killed)
What all share (conditions): 10 µM unless noted

Turning to `CN1CCC(COc2cnc(-c3cccc(Cn4nc(-c5cccc(C#N)c5)ccc4=O)c3)nc2)CC1`, the growth with HCT-15 colon is 12.4%; in the assay with HT29 colon, -38.5% (active); in the assay on SNB-75 CNS, 72.9%; in the assay on SNB-19 CNS, 78.2%; in the assay on U251 CNS, 16.4%; in the assay with PC-3 prostate, 67.8%. The growth with SK-MEL-5 melanoma was 43.2%; with UACC-62 melanoma, 95.1%; in the assay on LOX IMVI melanoma, 34.2%; in the assay with SK-MEL-28 melanoma, -13.2% (active); with EKVX NSCLC, 58.6%; in the assay on SN12C renal, 82.2%. Also, the growth is 77.8% with UO-31 renal; 102% in the assay with TK-10 renal; 79% in the assay with CAKI-1 renal; 95.1% in the assay on A498 renal; 34.7% in the assay with CCRF-CEM leukemia; 55.2% with MOLT-4 leukemia.

In the case of `CC[C@@H]1C(=O)N(C)c2cnc(Nc3ccc(C(=O)NC4CCN(C)CC4)cc3OC)nc2N1C1CCCC1`, the growth in the assay with HCT-15 colon is 4.6% (active); in the assay on HT29 colon, -3.91% (active); in the assay on SNB-75 CNS it was -0.626% (active); with SNB-19 CNS it was 31.3%; with U251 CNS, 12.7%; in the assay on PC-3 prostate it was 28%. Besides, the growth is -80.6% (active) with SK-MEL-5 melanoma; 11.6% in the assay on UACC-62 melanoma; -73.5% (active) in the assay on LOX IMVI melanoma; 34.4% in the assay on SK-MEL-28 melanoma; 31.6% in the assay with EKVX NSCLC; 2.27% (active) with SN12C renal. For the same molecule, the growth with TK-10 renal is 14.9%; with ACHN renal, 21.2%; in the assay with CAKI-1 renal, 23%; in the assay on A498 renal, -28.3% (active); in the assay on CCRF-CEM leukemia, -0.208% (active); in the assay with MOLT-4 leukemia, -14% (active).

As to `COC(=O)c1ccc2c(C(=Nc3ccc(N(C)C(=O)CN4CCN(C)CC4)cc3)c3ccccc3)c(O)[nH]c2c1`, the growth in the assay with HCT-15 colon is 65.9%; in the assay on HT29 colon it was 8.01% (active); in the assay on SNB-75 CNS it was 18%; in the assay with SNB-19 CNS, 67.9%; in the assay on U251 CNS it was 45.4%; in the assay with PC-3 prostate, 67.9%. Besides, the growth with SK-MEL-5 melanoma is 68%; with UACC-62 melanoma it was 90.2%; in the assay on LOX IMVI melanoma it was 33.6%; with SK-MEL-28 melanoma, 74.5%; in the assay on EKVX NSCLC, 94%; in the assay with SN12C renal, 44.8%. Besides, the growth with TK-10 renal was 46.5%; with ACHN renal, 48.8%; in the assay with CAKI-1 renal, 51.8%; with A498 renal, 21.7%; with CCRF-CEM leukemia, 40.4%; with MOLT-4 leukemia it was 50.5%.

Regarding `NC(=O)Nc1cc(-c2cccc(F)c2)sc1C(=O)N[C@H]1CCCNC1`, the growth with HCT-15 colon is -10.6% (active); with HT29 colon, -24% (active); in the assay with SNB-75 CNS, -89.8% (active); in the assay with SNB-19 CNS it was -26.7% (active); with U251 CNS, -62% (active); with PC-3 prostate, 16.2%. Also, the growth is -27.5% (active) in the assay with SK-MEL-5 melanoma; -21.1% (active) with UACC-62 melanoma; -75.2% (active) with LOX IMVI melanoma; 14.2% in the assay with SK-MEL-28 melanoma; 4.42% (active) with EKVX NSCLC; -5.05% (active) in the assay on SN12C renal. The growth in the assay on TK-10 renal is -66.3% (active); with ACHN renal, 3.94% (active); with CAKI-1 renal, -82.3% (active); in the assay with A498 renal, -83.7% (active); with CCRF-CEM leukemia it was 4.63% (active); in the assay with MOLT-4 leukemia, 2.79% (active).

With `COc1ccc(-c2ccc3ncc4c(c3c2)n(-c2ccc(N3CCNCC3)c(C(F)(F)F)c2)c(=O)n4C)cn1`, the growth in the assay on HCT-15 colon was -78.6% (active); in the assay on HT29 colon, -78.2% (active); in the assay with SNB-75 CNS it was -95.1% (active); with SNB-19 CNS, -74.2% (active); in the assay on U251 CNS, -85.5% (active); with PC-3 prostate it was -84.1% (active). Also, the growth with SK-MEL-5 melanoma was -92.4% (active); in the assay on UACC-62 melanoma, -74.7% (active); in the assay with LOX IMVI melanoma, -82% (active); in the assay with SK-MEL-28 melanoma it was -76.6% (active); with EKVX NSCLC it was -77.1% (active); with SN12C renal, -80.7% (active). Also, the growth was -90.2% (active) in the assay on TK-10 renal; -97.5% (active) in the assay on ACHN renal; -94.8% (active) with CAKI-1 renal; -79.2% (active) in the assay with A498 renal; -47.1% (active) with CCRF-CEM leukemia; -50.8% (active) in the assay on MOLT-4 leukemia.

On to `Cc1nc2cc(-c3nn(C(C)C)c4ncnc(N)c34)ccc2o1`, for which the growth is 1.74% (active) in the assay with HCT-15 colon; -8.06% (active) in the assay on HT29 colon; -70.1% (active) in the assay on SNB-75 CNS; -4.62% (active) with SNB-19 CNS; -15.3% (active) with U251 CNS; 3% (active) in the assay on PC-3 prostate. The growth with SK-MEL-5 melanoma was -49.2% (active); in the assay with UACC-62 melanoma, -53% (active); in the assay with LOX IMVI melanoma, -21.1% (active); with SK-MEL-28 melanoma, -34.3% (active); in the assay on EKVX NSCLC, -10.3% (active); with SN12C renal, 1.14% (active). For the same molecule, the growth with UO-31 renal is -35.7% (active); with TK-10 renal, -47% (active); in the assay with CAKI-1 renal, -36.7% (active); in the assay on A498 renal, -55.5% (active); with CCRF-CEM leukemia it was 6.03% (active); in the assay with MOLT-4 leukemia, -8.69% (active).

As for `CC(=O)C1=C(C)NC(SCc2nnc(-c3ccc(C)cc3)o2)=NC1c1ccc(F)cc1` (stereo unspecified), the growth was 101% in the assay with HCT-15 colon; 110% in the assay with HT29 colon; 98.5% in the assay on SNB-75 CNS; 94.1% in the assay with SNB-19 CNS; 95.2% in the assay on U251 CNS; 85.3% in the assay with PC-3 prostate. Further, the growth in the assay on SK-MEL-5 melanoma is 99%; in the assay on UACC-62 melanoma, 84.6%; in the assay on LOX IMVI melanoma, 93.2%; in the assay on SK-MEL-28 melanoma, -78.4% (active); in the assay on EKVX NSCLC, 107%; with SN12C renal, 93.1%. The growth in the assay with TK-10 renal is 85.6%; in the assay on ACHN renal, 92%; in the assay on CAKI-1 renal, 88%; in the assay with A498 renal, 109%; in the assay with CCRF-CEM leukemia, 88.1%; with MOLT-4 leukemia, 94.1%.

Consider `CCCS(=O)(=O)Nc1ccc(F)c(C(=O)c2c[nH]c3ncc(-c4ccc(Cl)cc4)cc23)c1F`, for which the growth is 28.4% with HCT-15 colon; 4.44% (active) in the assay with HT29 colon; 8.13% (active) with SNB-75 CNS; 40.4% in the assay with SNB-19 CNS; 18.5% in the assay on U251 CNS; 21.8% in the assay on PC-3 prostate. Also, the growth in the assay with SK-MEL-5 melanoma is 15.9%; in the assay on UACC-62 melanoma, -22.6% (active); in the assay on LOX IMVI melanoma it was 16.5%; in the assay on SK-MEL-28 melanoma, 1.65% (active); in the assay with EKVX NSCLC it was 43.1%; with SN12C renal, 49.6%. In addition, the growth with TK-10 renal was 23.8%; in the assay on ACHN renal it was 24.4%; in the assay with CAKI-1 renal, 12.1%; with A498 renal, -1.82% (active); with CCRF-CEM leukemia, 26.9%.

For the molecule `CC[C@H](CO)Nc1nc(NCc2ccccc2)c2ncn(C(C)C)c2n1`, the growth in the assay with HCT-15 colon was 53.4%; in the assay on HT29 colon, 54%; in the assay on SNB-75 CNS, 57.4%; in the assay with SNB-19 CNS it was 67.9%; with U251 CNS, 62.5%; with PC-3 prostate, 70.8%. For the same molecule, the growth was 66.5% in the assay on SK-MEL-5 melanoma; 46.8% in the assay with UACC-62 melanoma; 51.1% in the assay with LOX IMVI melanoma; 55.5% in the assay on SK-MEL-28 melanoma; 72.3% in the assay with EKVX NSCLC; 73.4% in the assay on SN12C renal. The growth in the assay on TK-10 renal was 92.4%; in the assay with ACHN renal it was 46.8%; in the assay with CAKI-1 renal, 48%; in the assay on A498 renal, 71.3%; in the assay with CCRF-CEM leukemia, 65.9%; with MOLT-4 leukemia, 49.6%.

Values taken from PubChem BioAssay (NCI).
